# Hits are enriched below; roughly 5.7% of the tested compounds scored in any of these assays.
# A549 viability = Nrf2 qHTS screen for inhibitors: counterscreen for cytotoxicity; A549 ARE-Fluc cells, CellTiter-Fluor viability, 18-24 h; 390,000 tested, 0.16% active; Potency, µM (titrated, usually from 46 µM), for the others: at the top dose activity change, negative = cytotoxicity, usual class: inhibitors; AID 504648, 2011; further: potency means the concentration at half of the fitted maximal effect
#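 A549 ARE_Fluc cells in 5% FBS OPTI-MEM were exposed to compounds in concentration-response for 18-24 h at 37 deg C. Viability was read by CellTiter-Fluor fluorescence (Ex 405/Em 525) after 30 min, before the luciferase read.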
# KB-V1 cytotox = qHTS assay for MDR1-selective chemotherapeutics: Primary screen using the drug-selected MDR subline cells KB-V1 | KB-V1 MDR cells viability, CellTiter-Glo, 72 h | Potency, µM (series often up to 46.1 µM), actives largely listed as cytotoxic | 400,000 tested, 3.4% active; further: potency means the concentration at half of the fitted maximal effect; nearly all actives have a fitted effect of over 60% in size
#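 KB-V1 cells (P-gp-expressing MDR subline of KB-3-1) in phenol-red-free DMEM with 10% FBS were exposed to library compounds over a concentration series for 72 h at 37 degrees C. Viability read by CellTiter-Glo luminescence; concentration-effect curves fitted after normalization.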
# PI4K2A block = qHTS for small molecular inhibitors of PI4K2A; Phosphatidylinositol 4-kinase type 2-alpha (Homo sapiens), Q9BTU6; purified PI4K2A, ADP-Glo luminescence, 1 h; active compounds read low; activity change, negative = inhibition, % at 76.9 µM; 420,000 tested, 0.13% active; AID 1346378, 2018; in the data active means activity change below about -50%; inconclusive means mostly about -30% to -49%;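 further: -100% = wells without enzyme as full effect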
# Target sequence (Q9BTU6 whole entry, looked up): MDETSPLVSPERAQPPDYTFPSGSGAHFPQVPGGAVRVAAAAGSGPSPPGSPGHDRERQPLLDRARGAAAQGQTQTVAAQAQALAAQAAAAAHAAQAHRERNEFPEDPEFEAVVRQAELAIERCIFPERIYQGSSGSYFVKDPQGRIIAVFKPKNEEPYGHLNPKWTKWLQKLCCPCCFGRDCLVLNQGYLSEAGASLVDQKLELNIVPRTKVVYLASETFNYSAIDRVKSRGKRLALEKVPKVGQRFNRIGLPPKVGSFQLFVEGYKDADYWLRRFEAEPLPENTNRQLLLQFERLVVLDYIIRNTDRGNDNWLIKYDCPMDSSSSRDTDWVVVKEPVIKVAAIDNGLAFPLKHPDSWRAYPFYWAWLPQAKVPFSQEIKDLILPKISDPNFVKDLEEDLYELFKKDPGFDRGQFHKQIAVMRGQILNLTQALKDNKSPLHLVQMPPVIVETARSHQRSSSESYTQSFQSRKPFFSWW
#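 PI4K2A activity was measured by ADP-Glo luminescence: enzyme (4 ug/mL stock) and phosphatidylinositol (1.2 mM stock) in Tris pH 7.5/MgCl2/EGTA/Triton X-100 buffer were reacted with ATP (300 microM stock) for one hour at ambient temperature.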
# Nrf2 inh = Nrf2 qHTS screen for inhibitors. Potency, µM (top dose mostly 46 µM), inactives show at the highest dose activity change, negative = inhibition, usual class: inhibitors. 360,000 tested, 2.1% active. A549 ARE-Fluc reporter, luciferase luminescence, 18-24 h; further: potency means the concentration at half of the fitted maximal effect; nearly all actives have a fitted effect of over 60% in size
#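 A549 ARE_Fluc cells, 5000/well, 5% FBS OPTI-MEM; compounds in dose-response, 18-24 h at 37 °C/5% CO2; CellTiter-Fluor viability read (Ex 405/Em 525), then BugLite luciferase luminescence = Nrf2 activity.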
# Giardia killer = Small Molecules that selectively kill Giardia lamblia: qHTS; activity change, % at 7.66 µM, hits read low; 340,000 tested, 0.15% active; Giardia lamblia trophozoite viability; in the data active means activity change below about -80%; inconclusive means between about -30% and that limit;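 further: parasites exposed to compound for two days anaerobically before the ATP read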
#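 Viability, read as ATP luminescence: trophozoites at 100 cells/well, compound added, 48 hrs anaerobic at 37 deg C, then 15-30 min room-temperature development before reading.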
# KB-3-1 tox = qHTS assay for MDR1-selective chemotherapeutics: Primary screen using the parental adenocarcinoma cell KB-3-1 | KB-3-1 viability, CellTiter-Glo ATP luminescence, 72 h | Potency, µM (top dose mostly 46.1 µM), actives largely listed as cytotoxic | 400,000 tested, 1.4% active; further: potency means the concentration at half of the fitted maximal effect; nearly all actives have a fitted effect of over 60% in size
#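 Here the drug-naive KB-3-1 line serves as comparator for MDR sub-line selectivity; cells received compound titrations, 72 h at 37 °C, then CellTiter-Glo readout.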
# * marks the source's active call; other numbers are inactive results; i = inactive; ? = inconclusive; / = no result given; ! = not confirmed by another sample; [ ] = remark or other dose. Unless noted, the call rests on the fitted dose curve; in most records, active means well fitted curve in the direction sought with a large enough effect; inconclusive means small, poorly fitted or top-dose-only effect, or another doubt; inactive means no such curve, though single readings can be large; an effect the other way counts as inactive or inconclusive. Unless noted, on the % scale 0 is the no-effect control and ±100 the full control effect.
SMILES,A549 viability,KB-V1 cytotox,PI4K2A block,Nrf2 inh,Giardia killer,KB-3-1 tox
CCCCOc1ccc(C(=O)NCC2(N3CCN(C)CC3)CCCCC2)cc1,-10%,/,-4,?,/,/
CCn1cc([N+](=O)[O-])c(C(=O)Nc2ccn(C34CC5CC(CC(C5)C3)C4)n2)n1,-2%,i,-2,-15%,6,i
Cc1ccc(-n2ncc3c(NC4CCCCC4)ncnc32)cc1,-2%,i,-1,/,/,i
CCn1c(=O)n(CC(=O)N2CCC(C)CC2)c(=O)c2ccccc21,/,/,14,/,/,/
COC(=O)C1CN(C2CC2)CCS(=O)(=O)N1Cc1cn(Cc2ccc(F)cc2)nn1 (centres undefined),/,/,-4,/,/,/
CCC(=O)Nc1ccc(OCc2cc(C3Nc4ccccc4C(=O)N3Cc3ccccc3)ccc2OC)cc1 (centres undefined),-10%,/,/,?,/,/
COc1ccc(CCNC(=O)c2c(O)nc3ccccn3c2=O)cc1OC,4%,7.3µM*,-2,5%,/,i
Cc1ccc(C(c2sc3nc(-c4ccco4)nn3c2O)N2CCC3(CC2)OCCO3)cc1 (centres undefined),-11%,i,53,/,/,i
COc1ccc(-c2noc(N3CCC(C(=O)N(C)c4cc(Cl)ccc4OC)CC3)n2)cc1,5%,i,-2,10%,/,i
O=C(CSc1ncnc2sc3c(c12)CCCCC3)NCc1ccco1,-13%,?,-10,-2%,6,7.3µM*!
Cn1ncc(Oc2ccc([N+](=O)[O-])cc2)c(Cl)c1=O,-5%,i,3,-10%,15,i
CCOC(=O)c1c(C)[nH]c(C)c1C(=O)CSc1nc2ccccc2c(=O)n1-c1ccc(Cl)cc1,-23%,10µM*,1,?,4,?
COCCN(Cc1ccccc1)C(=O)c1cc(-c2ccc(OC)c(OC)c2)nc2ccccc12,?,?,4,18µM*,2,i
COc1ccc2nc(NC(=O)C3CCN(S(=O)(=O)c4cccs4)CC3)sc2c1,?,23µM*,-9,?,25,?
O=C(Nc1ccc2c(c1)OCO2)N1CCN(Cc2ccco2)CC1,6%,i,-1,16µM*,?,i
Cn1c(/C=C/c2ccc(Br)cc2)c([N+](=O)[O-])c(=O)n(C)c1=O,?,?,-13,21µM*,-7,21µM*
CC(=O)c1sc2c(c1OC(=O)c1ccccc1)c(=O)n(-c1ccccc1)c(=S)n2-c1ccccc1,-9%,9.2µM*,4,-9%,-12,8.2µM*
Nc1nc(OCC2CCCCC2)c2[nH]cnc2n1,?,?,-5,18µM*,3,i
S=C(NCCc1ccccc1)Nc1ccccn1,?,16µM*,4,3%,1,i
O=C(CN1CCN(c2ccccc2)CC1)Nc1cccc(C(F)(F)F)c1,10%[1.84 µM],i,4,7%,5,i
COc1cccc(C(=O)Nc2cccc(C(=O)OCc3cc(=O)n4nc(C5CC5)sc4n3)c2)c1,-5%,i,-1,/,/,i
CC(OC(=O)/C=C/c1ccco1)C(=O)NC1CCCCC1C (centres undefined),-7%,i,2,13µM*,-5,i
O=C1Cc2ccccc2C1=C1C=c2ccccc2=C1,/,i,/,/,/,?
Cc1ccccc1-n1c(CSC(=N)N)nc2ccccc2c1=O,-13%,i,5,3%,-16,i
CC1CN(c2nc3c(c(=O)n(Cc4ccc(Cl)cc4)c(=O)n3C)n2C)CC(C)O1 (centres undefined),-9%,23µM*,-2,?,-21,?
SMILES,A549 viability,KB-V1 cytotox,PI4K2A block,Nrf2 inh,Giardia killer,KB-3-1 tox
O=C(NCc1nnc(-c2nc3ccccc3[nH]2)o1)C1CCCCC1,-6%,/,/,-8%,/,/
COCC(=O)N/N=C\c1ccc(OC/C=C/c2ccccc2)c(OC)c1,?,12µM*,2,-7%,22,i
CCOC(=O)c1c(-c2ccc(C)o2)csc1NC(=S)NC(=O)c1ccccc1Br,-8%,16µM*,8,-6%,2,?
O=C1Cc2cc(S(=O)(=O)N3CCN(c4ccc([N+](=O)[O-])cc4)CC3)ccc2N1,-4%,i,/,31%,/,i
O=C(CN1C(=O)NC2(CCCC2)C1=O)NC(c1ccccc1)c1ccccc1,0%,i,1,2%,0,?
O=S(=O)(c1ccc(SCCOc2ccc(Cl)cc2)nc1)N1CCCC1,-7%,?,0,18µM*,6,?
Cc1nc(/N=C(\N)NC(=O)c2ccccc2)nc2ccccc12,-1%,i,-1,?,14,i
O=S(=O)(c1ccc2c(c1)OCCO2)N1CCN(S(=O)(=O)c2cccs2)CC1,-2%,/,/,-14%,/,/
Cc1ccc(S(=O)(=O)NC2c3cccc4cccc(c34)C2Sc2nc(C)cc(C)n2)cc1 (centres undefined),-9%,5.2µM*,-1,-7%,-5,i
O=C(NNc1ccccc1)c1sc2ccccc2c1Cl,9%,/,/,17%,-12,/
CCC(=O)N1CCc2cc(Br)c(S(=O)(=O)NC3CCN(Cc4ccccc4)CC3)cc21,/,/,0,/,/,/
O=C(c1ccc(NS(=O)(=O)c2cccc(C(F)(F)F)c2)cc1)N1CCCC1,-2%,/,-4,-29%,22,/
Oc1ccc(-c2csc(-c3cccnc3)n2)c(O)c1,-12%,?,-6,?,-14,5.8µM*
Cc1ccc(Cl)cc1N1CCN(C(=O)CSc2ccsc2[N+](=O)[O-])CC1,-7%,5.2µM*,-3,?,-8,i
O=C(c1cn(-c2ccccc2)nc1-c1cccs1)N1CCOCC1,-3%,?,2,6%,-1,i
COc1ccc(NC(=O)Nc2ccc(Cc3ccncc3)cc2)c(OC)c1,-6%,i,-2,16µM*,1,?
O=C(Nc1ccccc1)C1CCN(S(=O)(=O)c2ccc3[nH]c4c(c3c2)CCCCC4)CC1,-25%,i,-10,16µM*,/,i
